Bioassay records as filed in PubChem BioAssay.
Shown are actives, neighbours in structure and some others; about 11% of the full set was active somewhere.
hNpr1 antagonist: human Npr1 receptor antagonism; HEK293 hNpr1 GloSensor cGMP, ANP-stimulated luminescence; AID 1347048; actives 1.6% (n = 76,000); P16066; Potency, µM (series often up to 46.3 µM), for inactives: at the top dose activity change, negative = inhibition, usual class: inhibitors; calls by dose curve; note: % is set by controls: 0 for no effect and ±100 for the full control effect; nearly all actives have a fitted effect of over 60% in size
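HEK293 cells stably expressing human Npr1 and cGMP GloSensor pGS-40F, loaded 2 h with 2% GloSensor reagent, given compound 30 min at room temperature. Luminescence read before and 20 min after 0.1 nM hNppA.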
FLuc inh: Photinus pyralis luciferase inhibition | actives 2.5% (n = 76,000) | Potency, µM (titrated, usually from 115 µM), hits mostly inhibitors | P08659 | purified P. pyralis luciferase, luminescence, biochemical; note: % is set by controls: 0 for no effect and ±100 for the full control effect; nearly all actives have a fitted effect of over 65% in size
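Biochemical qHTS: compound (6-point titration) added to 10uM D-luciferin plus 10uM ATP in Tris acetate pH 7.5 buffer with Mg, Tween-20 and BSA, then purified enzyme at 10nM; light output imaged.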
HEK cytotox: HEK 293 cell cytotoxicity | HEK 293 viability, ATP luminescence (CellTiter-Glo), 48-72 h | AID 1345083 | actives 6.6% (n = 94,000) | Potency, µM (titrated, usually from 115 µM), inactives show top-dose activity change, negative = cytotoxicity, most hits filed as inhibitors; note: % is set by controls: 0 for no effect and ±100 for the full control effect; nearly all actives have a fitted effect of over 60% in size
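ATP-coupled CellTiter-Glo luminescence served as viability read-out, recorded 10 min after reagent addition at room temperature. HEK 293 cells, 250 cells/well, had been incubated with pintool-transferred compound for 48 or 72 hr at 37 degree Celsius.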
NIH3T3 tox: NIH 3T3 cell cytotoxicity. NIH 3T3 viability, CellTiter-Glo ATP luminescence, 48-72 h. Potency, µM (series often up to 96.7 µM), without a hit: at the top dose activity change, negative = cytotoxicity, most hits filed as inhibitors. actives 4.3% (n = 94,000); note: % is set by controls: 0 for no effect and ±100 for the full control effect; nearly all actives have a fitted effect of over 55% in size
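Mouse fibroblast NIH 3T3 cells, 400 per well, received compound via pintool and were incubated for 48 or 72 hr prior to CellTiter-Glo ATP luminescence measurement.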
Npr1 antag conf: confirmation of human Npr1 natriuretic peptide receptor antagonists | HEK293 hNpr1 cGMP GloSensor luminescence, ANP-stimulated | Potency, µM (highest dose often 57.6 µM), for the others: at the highest dose activity change, negative = inhibition, actives largely listed as inhibitors | actives 76% (n = 1,400) | AID 1347044 | shares compounds with hNpr1 antagonist; calls by dose curve; note: nearly all actives have a fitted effect of over 70% in size
NPR2 antag: antagonizes human Npr2, subtype selectivity check; shares compounds with hNpr1 antagonist; HEK293 hNpr2 GloSensor cGMP luminescence, CNP-stimulated; Potency, µM (titrated, usually from 57.6 µM), for inactives: at the top dose activity change, negative = inhibition, hits mostly inhibitors; actives 67% (n = 1,400); AID 1347046; calls by dose curve; note: nearly all actives have a fitted effect of over 70% in size
FLuc inh counter: counter-screen for Npr1 antagonists: firefly luciferase inhibitors | shares compounds with hNpr1 antagonist | purified FLuc enzyme, luminescence, Km substrate | Potency, µM (highest dose often 57.6 µM), for the others: at the highest dose activity change, negative = inhibition, usual class: inhibitors | actives 0.7% (n = 1,400); note: 0% is about no effect
GloSensor ctrl: control cell line activity, Npr1 antagonist counter-screen; HEK293 GloSensor cGMP, SNP-stimulated, luminescence; shares compounds with hNpr1 antagonist; Potency, µM (doses to about 57.6 µM), without a hit: at the top dose activity change, negative = inhibition, most hits filed as inhibitors; actives 69% (n = 1,400); calls by dose curve; note: % is set by controls: 0 for no effect and ±100 for the full control effect; nearly all actives have a fitted effect of over 70% in size
* = called active by the depositor; i = inactive; ? = inconclusive; · = no result shown; [ ] = dose if it differs, or a comment. Unless noted, calls come from the whole dose curve; as a rule, active = well fitted curve in the direction sought with a large enough effect; inconclusive = small, poorly fitted or top-dose-only effect, or another doubt; inactive = no such curve, though single readings can be large; an effect the other way counts as inactive or inconclusive. Potency is the fitted concentration of half-maximal effect.

SMILES	hNpr1 antagonist	FLuc inh	HEK cytotox	NIH3T3 tox	Npr1 antag conf	NPR2 antag	FLuc inh counter	GloSensor ctrl
CN(C)C(=O)c1ccc(N2CCC(NCCC3=CC[C@H]4C[C@@H]3C4(C)C)CC2)cc1	-1%	i	?	?	·	·	·	·
COc1ccccc1CC(=O)NC1CCN(c2cc(C(F)(F)F)nc(C)n2)CC1	-16%	i	-14%	-29%	·	·	·	·
C=CCN(C)C(=O)C[C@@H]1c2nc(NC(=O)c3cccs3)sc2C[C@@H]2[C@](C)(CO)[C@H](O)CC[C@]21C	-6%	i	?	-7%	·	·	·	·
COc1ccc([S+](=O)([O-])N2CCC3(CC2)OCCN(c2ccc(F)cc2)C3=O)cc1	?	i	?	?	31µM*	?	-2%[86.2 µM]	31µM*
COc1ccc(-c2nnc(C[C@@H]3C[C@@H](C(C)C)[C@H](CNc4ccccn4)C=C3C)o2)cc1	16µM*	i	25µM*	35µM*	22µM*	28µM*	-1%[86.2 µM]	22µM*
COCCNc1nc2c(S(=O)(=O)c3ccc(C)c(C)c3)nnn2c2ccccc12	·	·	-30%	?	·	·	·	·
COc1ccc(-n2nc(C)c([C@H]3C=C[C@@H](OC(=O)N[C@H](C)c4ccccc4)C3)c2C)cc1	11µM*	i	14µM*	?	9.9µM*	13µM*	-15%[86.2 µM]	8.9µM*
Cc1ccccc1-c1cnc2[nH]cc(CC(=O)NCc3ccco3)c2c1	32µM*	i	71µM*	?	35µM*	31µM*	1%[86.2 µM]	25µM*
O=C(c1ccc2c(c1)OCO2)N1CCC(Cc2nc(-c3ccc(F)cc3)no2)CC1	2.5µM*	i	?	?	2.4µM*	2.2µM*	-7%	1.7µM*
COC(=O)c1cccc(NC(=S)N[C@@H]2C=C[C@@H](c3c(C)nn(-c4ccc(F)cc4)c3C)C2)c1	?	i	32µM*	?	22µM*	?	-23%	22µM*
Cc1ccccc1CN1CC[C@@H]2OCC(=O)N(C(C)C)[C@H]2CC1	7.9µM*	i	?	-24%[138 µM]	7.9µM*	13µM*	3%[86.2 µM]	6.3µM*
O=C(NC1CCN(c2cc(-c3ccccc3)[nH]n2)CC1)c1cc(Cl)ccc1F	-21%	i	?	?	-22%	-23%	2%	-19%
CN(C)C(=O)c1ccc(-c2ncc3c(n2)OCCN(CC2CC2)C3=O)cc1	-2%[70.6 µM]	?	i	?	·	·	·	·
COC(=O)CN1CCOC(c2ccc3cc(OC)ccc3c2)C1 (centres undefined)	0%	i	?	?	·	·	·	·
CCNC[C@H]1O[C@H](Cc2cc(-c3ccc(F)cc3)on2)CC[C@@H]1O	?	?	?	?	?	-21%[86.2 µM]	-26%[86.2 µM]	?
CN(C)C[C@@H]1CN(Cc2ccccc2)C[C@H]1NC(=O)c1cc(C2CC2)[nH]n1	-4%	i	-9%	-14%	·	·	·	·
COc1cccc(-c2ccnc(-c3nnc(C)n3CCN3CCOCC3)c2)c1	-1%[70.6 µM]	i	?	-19%[138 µM]	·	·	·	·
Cc1ccc(NC(=O)C2CCN(c3cc(C(F)(F)F)ncn3)CC2)cc1F	5µM*	i	?	?	6.9µM*	11µM*	5%	6.1µM*
COc1ccc(C(=O)N2CCN(c3cc(-c4ccc(Cl)cc4)[nH]n3)CC2)cc1OC	6.3µM*	i	35µM*	?	15µM*	19µM*	-10%	14µM*
Nc1ccc(CN2CCCC3(Cc4ccccc4CNC3=O)C2)cc1 (centres undefined)	·	·	-5%	-7%	·	·	·	·
COc1ccc(Cl)cc1C(=O)N1CCN(C(=O)c2nnn3c2COC(c2ccccc2)C3)CC1 (centres undefined)	?	i	?	?	?	?	2%	-25%
